# Screens deposited in PubChem by National Center for Advancing Translational Sciences (NCATS).
# Rows were chosen to be rich in hits. Some 19% of all compounds tested hit in one or more screens of this group.
# IL1B secr inh = qHTS for Inhibitors of Inflammasome Signaling: IL-1-beta AlphaLISA Primary Screen. THP-1 LPS/ATP IL-1B secretion, AlphaLISA, 16 h; active compounds read low. AID 743279, 2014. hit rate 4.7% among 360,000. activity change, % at 57.5 µM; in the data active = activity change below about -50%; inconclusive = mostly about -30% to -49%
#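 Secreted IL-1B measured by AlphaLISA bead assay after 16 h compound exposure of THP-1 cells; compounds (final up to 57.5 uM) added 1 h before LPS (250 ng/mL) and ATP (1.25 mM) stimulation; lower signal means less secretion.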
# HT1080 IDH1KD tx = qHTS for induction of synthetic lethality in tumor cells producing 2HG: qHTS for the HT-1080-IDH1KD cell line; HT-1080 IDH1 knockdown viability, ATP luminescence, 48 h; hit rate 2% among 360,000; Potency, µM (titrated, usually from 46.1 µM), for inactives: top-dose activity, negative = toxicity, hits mostly cytotoxic;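 note: potency is the fitted concentration of half-maximal effect; 0% = DMSO wells and -100% = cell-free medium wells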
#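 Cytotoxicity counter-line: IDH1KD HT-1080, 48 h, CellTiter-Glo. Curves classed by r2, magnitude and activity.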
# TDP1 cell CPT = qHTS for Inhibitors of human tyrosyl-DNA phosphodiesterase 1 (TDP1): qHTS in cells in presence of CPT. chicken DT40 Tdp1-/-;hTDP1 cells + 20 nM CPT, ATP luminescence, 48 h. Potency, µM (top dose mostly 46.2 µM), for inactives: at the highest dose activity change, negative = growth inhibition, hits mostly inhibitors. hit rate 12% among 420,000. AID 686979, 2013; note: potency is the fitted concentration of half-maximal effect; nearly all actives have a fitted effect of over 55% in size
#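 Chicken DT40 Tdp1-/- cells complemented with human TDP1, 400 cells/well, exposed to compounds plus 20 nM camptothecin for at least 48 h at 37 C; viability read as ATP content by CellTiter-Glo luminescence.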
# HT1080NT lethal = qHTS for induction of synthetic lethality in tumor cells producing 2HG: qHTS for the HT-1080-NT fibrosarcoma cell line | HT-1080-NT fibrosarcoma viability, CellTiter-Glo ATP luminescence, 48 h | Potency, µM (top dose mostly 46.1 µM), inactives show at the highest dose activity, negative = less viability, hits mostly cytotoxic | hit rate 1.6% among 360,000 | AID 686970, 2013;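 note: NT is the 2HG producing partner of a matched IDH1 knockdown line; potency is the fitted concentration of half-maximal effect; 0% = DMSO-treated cells and -100% = media-only wells without cells; nearly all actives have a fitted effect of over 55% in size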
#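 750 cells/well, RPMI + 5% FBS; 2 h settle, compound pin-transfer, 48 h at 37 degrees C. CellTiter-Glo 10 min RT, luminescence. Normalized to DMSO and media-only wells.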
# ELG1 repair inh = qHTS screen for small molecules that inhibit ELG1-dependent DNA repair in human embryonic kidney (HEK293T) cells expressing luciferase-tagged ELG1; hit rate 2.3% among 330,000; HEK293T ELG1-luciferase reporter, luminescence, 16 h; DNA damage induced by 5-fluorouridine; Potency, µM (top dose mostly 46.1 µM), for inactives: at the top dose activity change, negative = inhibition, usual class: inhibitors; note: potency is the fitted concentration of half-maximal effect; nearly all actives have a fitted effect of over 55% in size
#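 Reporter activity after DNA damage by 5-fluorouridine is monitored. Compound-treated cells incubate 16 hr at 37 °C, then ONE-Glo is added for 30 min before luminescence reading.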
# TDP1 cell noCPT = qHTS for Inhibitors of human tyrosyl-DNA phosphodiesterase 1 (TDP1): qHTS in cells in absence of CPT; DT40 Tdp1-/- hTDP1 cells, no CPT, ATP luminescence, 48 h; Potency, µM (doses to about 46.2 µM), inactives show at the highest dose activity change, negative = growth inhibition, usual class: inhibitors; hit rate 15% among 420,000; note: potency is the fitted concentration of half-maximal effect; nearly all actives have a fitted effect of over 55% in size
#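 DT40 Tdp1-/-;hTDP1 cells, no CPT (DMSO vehicle only), 400 cells/well; compounds pin-transferred; ≥48 hr, 37 °C; CellTiter-Glo 30 min RT dark, luminescence read.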
# Active calls of the source: *; ? = inconclusive; / = no result given; [ ] = remark or other dose. Unless noted, calls come from the whole dose curve; as a rule, active = well fitted curve in the direction sought with a large enough effect; inconclusive = small, poorly fitted or top-dose-only effect, or another doubt; inactive = no such curve, though single readings can be large; an effect the other way counts as inactive or inconclusive. Unless noted, % is set by controls: 0 for no effect and ±100 for the full control effect.
SMILES,IL1B secr inh,HT1080 IDH1KD tx,TDP1 cell CPT,HT1080NT lethal,ELG1 repair inh,TDP1 cell noCPT
Cc1ccc(S(=O)(=O)N2CCCC(C(=O)NCc3cccnc3)C2)cc1Cl (centres undefined),38,-17%,-25%,-6%,-26%,?
CCCCNC(=O)C1CCN(Cc2ccc(OCc3ccccc3)cc2)CC1,-8,?,?,?,?,?
COc1cc2c(cc1OC)[C@H](C)N(CC1C(=O)O[C@@H]3C[C@@]4(C)CCC[C@H](C)[C@@]45OC5[C@H]13)CC2 (some centres undefined),/,/,-26%[9.04 µM],/,/,?
CCn1c(=O)n(CC)c2cc(N3CCCC3)c(NC(=O)Nc3cc(C)cc(C)c3)cc21,/,/,21µM*,/,/,18µM*
CCn1c(/C=C/c2cc[n+](C)cc2)nc2ccccc21,-13,8%,-16%,6%,-5%,-4%
Cc1ccc(S(=O)(=O)N2CCC(=O)N(C(COCc3ccc(Cl)cc3)Cc3ccccc3)CC2)cc1 (centres undefined),6,1%,?,2%,-14%,16µM*
Cc1ccc(C(=O)c2cn(CC(=O)NCc3ccccc3)c3nc(C)ccc3c2=O)cc1,/,/,-12%,/,/,-2%
O=C(Nc1ccc(Cl)cc1Cl)[C@@H]1CC=C[C@@H]2CCN(C3CCCCC3)C(=O)[C@@H]21,/,/,16µM*,/,/,18µM*
CCCNC(=O)C1(C)CCCN(Cc2ccc3ccccc3c2)C1 (centres undefined),0,?,?,0%,/,23µM*
COc1ccc(C(=O)NCC(=O)N2CCC(Cc3ccccc3)CC2)cc1OC,-11,4%,?,2%,-19%,?
CCc1ccc(NC(=O)c2ccc3c(=O)n4c(nc3c2)CCCCC4)cc1,-5,0%,?,-1%,?,?
O=C(Cc1ccccc1Cl)c1ccccc1,6,1%,0%,-6%,/,-16%
Cc1cccc(OCCCC(=O)NNC(=O)c2ccccn2)c1,89,?,6.5µM*,?,?,7.3µM*
O=C1NC(=Nc2ccc(O)cc2)S/C1=C\C=C\c1ccco1,98,1.5µM*,0.82µM*,1.3µM*,?,0.73µM*
OC(c1ccc(Cl)cc1)c1ncc(-c2ccccc2Cl)[nH]1 (centres undefined),-27,-27%,?,-21%,/,?
CCS(=O)(=O)NCCc1csc2nc(-c3ccc(C)cc3)nn12,/,/,16µM*,/,/,?
Cc1ccccc1N(C(=O)Cn1nnc(-c2ccc(F)cc2)n1)C(C(=O)NC(C)(C)C)c1ccncc1 (centres undefined),-57*,-10%,1%,-1%,-3%,-59%
COc1ccc(NC(=O)c2cccc(N3CCCS3(=O)=O)c2)cc1OC,/,/,?,/,/,-15%
O=C(/C=C/c1ccc(OC2CSC2)cc1)c1ccccc1,-11,?,18µM*,?,?,18µM*
O=[N+]([O-])c1ccc(CSc2ncnc3ccccc23)cc1,-73*,-26%,?,-2%,?,?
O=C(Nc1nc(-c2ccccc2)cs1)C1CCCCN1S(=O)(=O)c1ccccc1 (centres undefined),-8,?,26µM*,?,?,23µM*
CCCNC(=O)/C(C#N)=C1\N=C(NC(=O)c2ccco2)c2ccccc21,-6,-6%,16µM*,-6%,0%,?
COc1ccc(OC)c(CCNC(=O)c2ccc3c(c2)N(Cc2ccc(C)cc2)CCS3)c1,/,/,?,/,/,23µM*
CCOC(=O)C1=C(C)NC(=O)NC1c1ccc2c(c1)OCO2 (centres undefined),-11,0%,-1%,2%,19%,-3%
O=S(=O)(Nc1ccc2c(c1)nc1n2CCN(Cc2ccccc2)C1)c1ccc(F)cc1,0,-1%,26µM*,-1%,?,?
SMILES,IL1B secr inh,HT1080 IDH1KD tx,TDP1 cell CPT,HT1080NT lethal,ELG1 repair inh,TDP1 cell noCPT
CN[C@@H](CO)C(=O)NC[C@H]1O[C@@H](n2cc(C)c(=O)[nH]c2=O)C[C@@H]1O,15,1%,-10%,0%,/,-28%
Cc1csc(NC(=O)C2CC(=O)N(c3ccc(C)c(C)c3)C2)n1 (centres undefined),28,-6%,1%,-2%,6%,-24%
Cn1c(=O)c2c(nc(NCC3CCCC(CN)C3)n2Cc2ccc(Cl)cc2Cl)n(C)c1=O (centres undefined),13,-29%,4.6µM*,?,-17%,5.8µM*
Cn1c(O)c(N=NC(=O)c2cccc(S(=O)(=O)N3CCCCC3)c2)c2ccccc21,-22,-19%,16µM*,-22%,18µM*,?
CC(=O)NC(c1ccccc1)c1nc(-c2cnc3ccccc3c2)cs1 (centres undefined),0,3%,12µM*,3%,/,21µM*
COc1cc(C2C3=C(CCCC3=O)Nc3ccc4ncccc4c32)ccc1O (centres undefined),11,6.5µM*,6.5µM*,?,?,6.5µM*
CCc1nc2sc3c(c2c(=O)n1CCO)CCC3,35,0%,-11%,-10%,14%,-9%
CC1(C(=O)NS(=O)(=O)Cc2cccc(Cl)c2)CCN1C(=O)CC1CCCC1 (centres undefined),33,10%,-7%,25%,/,0%
Cc1ccc(CNC(=O)CN2C(=O)C3CCCCN3c3ccc(C(=O)N(C)C)cc32)cc1 (centres undefined),/,/,-6%,/,/,-24%
C=CCOc1ccc(/C=N/Nc2ccccn2)cc1OC,-11,-14%,-28%,-3%,?,26µM*
Cc1cc(OCC[N+]2(C)CCCCC2)nc2ccccc12,4,6%,?,14%,-28%,21µM*
CCCn1nc(C(=O)Nc2cc(OCC)c(N3CCOCC3)cc2OCC)c2ccccc2c1=O,-17,1%,16µM*,2%[9.24 µM],/,3.3µM*
O=C(/C=C/c1ccccc1[N+](=O)[O-])Nc1cccc(S(=O)(=O)NC2=NCCCCC2)c1,-16,-8%,?,-21%,?,21µM*
